# Data from PubChem BioAssay (Tox21).
# Values joined by “and” are separate entries in the source; they are usually repeats but may differ in a detail not shown here. Identical values can stand only once. Records with an inconclusive call do not appear. Where a call stands in place of a potency, no number is given. Active and inactive are the calls of the source. Unless noted, the call rests on the fitted dose curve.
# How the values were obtained:
# [1] = qHTS assay to identify small molecule agonists of the sonic hedgehog signaling (Shh) pathway (AID 1259368);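 further: NIH/3T3-derived 3T3Gli1-Luc cells carrying a stable Gli1-driven firefly luciferase reporter; series mostly up to about 92 µM; nearly all actives have a fitted effect of over 15% in size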
# Method in brief: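 Quantitative high-throughput format using a Gli1-driven firefly luciferase reporter line derived from NIH/3T3 cells. After a 24 hr compound treatment at 37 C and 5% CO2, luminescence reported Gli1 response element activity.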
# [2] = qHTS assay to identify small molecule antagonists of the sonic hedgehog signaling (Shh) pathway (AID 1259369); further: nearly all actives have a fitted effect of over 45% in size; further: potency means the concentration at half of the fitted maximal effect
# Method in brief: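 Stable Gli1-Luc reporter NIH/3T3 clone; quantitative HTS in stimulated mode with conditioned medium. Luminescence measured after 24hr compound treatment at 37 C.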
# [3] = molecular target: Estrogen receptor beta (Homo sapiens) (UniProt Q92731); assay: qHTS assay to identify small molecule antagonists of the estrogen receptor beta (ER-beta) signaling pathway (AID 1259378; active means well fitted inhibition curve with a large enough effect in the signal ratio in the repeat runs, not every such curve was filed as active; the % refers to the signal ratio; further: potency means the concentration at half of the fitted maximal effect)
# Sequence of Estrogen receptor beta (Homo sapiens) (Q92731 whole entry, looked up): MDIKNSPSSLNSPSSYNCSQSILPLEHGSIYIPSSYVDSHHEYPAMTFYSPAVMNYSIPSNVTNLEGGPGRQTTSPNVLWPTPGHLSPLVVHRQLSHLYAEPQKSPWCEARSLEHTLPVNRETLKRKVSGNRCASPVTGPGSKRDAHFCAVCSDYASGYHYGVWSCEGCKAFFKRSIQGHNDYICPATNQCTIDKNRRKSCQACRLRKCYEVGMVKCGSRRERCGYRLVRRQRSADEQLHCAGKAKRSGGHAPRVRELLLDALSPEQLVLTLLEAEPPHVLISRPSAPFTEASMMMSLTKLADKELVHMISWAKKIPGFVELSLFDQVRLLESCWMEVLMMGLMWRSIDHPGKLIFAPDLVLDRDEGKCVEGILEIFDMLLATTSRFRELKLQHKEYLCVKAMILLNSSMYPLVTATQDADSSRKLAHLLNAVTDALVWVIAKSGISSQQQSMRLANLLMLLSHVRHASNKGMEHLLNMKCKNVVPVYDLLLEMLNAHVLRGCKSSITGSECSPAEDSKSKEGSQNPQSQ
# Method in brief: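 Antagonist mode: compounds added to beta-lactamase reporter HEK293T ER-beta-UAS cells stimulated with E2 (1nM final), 16 hr at 37C. LiveBLAzer B/G FRET substrate, 2 hours room temperature, fluorescence read-out.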
# [4] = qHTS assay to identify small molecule agonists of the estrogen receptor beta (ER-beta) signaling pathway - cell viability counter screen (AID 1259380; active means well fitted curve in the direction sought with a large enough effect in the repeat runs; an effect the other way counts as inactive or inconclusive; further: nearly all actives have a fitted effect of over 30% in size; further: potency means the concentration at half of the fitted maximal effect)
# Method in brief: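 Steps: plate ER-beta-UAS-bla HEK293T cells, rest 6 hr; add compounds in DMSO; incubate 16 hr at 37C, 5% CO2; add FRET substrate 2 hr; add CellTiter-Glo, wait 30 min at room temperature; read luminescence.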
# [5] = molecular target: Androgen receptor (Homo sapiens) (UniProt P10275); assay: qHTS assay to identify small molecule agonists of the androgen receptor (AR) signaling pathway in the presence of an antagonist (AID 1259381); further: nearly all actives have a fitted effect of over 15% in size; further: potency means the concentration at half of the fitted maximal effect
# Sequence of Androgen receptor (Homo sapiens) (P10275 whole entry, looked up): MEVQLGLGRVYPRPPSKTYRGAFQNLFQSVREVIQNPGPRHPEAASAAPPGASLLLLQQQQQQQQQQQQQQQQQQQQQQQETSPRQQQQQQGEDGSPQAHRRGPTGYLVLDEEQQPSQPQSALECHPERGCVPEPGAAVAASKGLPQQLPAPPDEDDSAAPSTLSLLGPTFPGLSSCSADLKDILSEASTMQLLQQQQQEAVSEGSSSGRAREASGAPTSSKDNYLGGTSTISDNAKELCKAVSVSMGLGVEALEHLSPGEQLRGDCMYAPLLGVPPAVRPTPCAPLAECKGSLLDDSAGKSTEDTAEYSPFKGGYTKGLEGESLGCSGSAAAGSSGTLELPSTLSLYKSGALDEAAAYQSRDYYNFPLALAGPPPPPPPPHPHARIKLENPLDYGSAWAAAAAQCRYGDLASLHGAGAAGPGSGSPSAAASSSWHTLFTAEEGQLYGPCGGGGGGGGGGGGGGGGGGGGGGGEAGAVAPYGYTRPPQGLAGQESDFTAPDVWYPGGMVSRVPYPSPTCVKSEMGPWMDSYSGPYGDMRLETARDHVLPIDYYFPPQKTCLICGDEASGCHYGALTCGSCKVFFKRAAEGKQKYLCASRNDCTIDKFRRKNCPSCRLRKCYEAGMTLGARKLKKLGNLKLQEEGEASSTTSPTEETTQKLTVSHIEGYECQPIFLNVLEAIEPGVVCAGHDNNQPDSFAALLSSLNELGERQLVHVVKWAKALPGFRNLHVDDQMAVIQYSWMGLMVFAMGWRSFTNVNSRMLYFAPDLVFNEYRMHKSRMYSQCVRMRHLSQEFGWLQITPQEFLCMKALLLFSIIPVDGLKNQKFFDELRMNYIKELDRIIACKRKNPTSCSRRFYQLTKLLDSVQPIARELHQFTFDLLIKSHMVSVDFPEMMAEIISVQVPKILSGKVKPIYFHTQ
# Method in brief: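 Reporter-gene luminescence from MDA-kb2 cells exposed 16hr at 37C (0% CO2) to 15-point compound titrations with 3.0uM final nilutamide as AR antagonist.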
# [6] = molecular target: Estrogen receptor (Homo sapiens) (UniProt P03372); assay: qHTS assay to identify small molecule agonists of the estrogen receptor alpha (ER-alpha) signaling pathway in the presence of an antagonist (AID 1259383); further: top concentration of the series differs between compounds; nearly all actives have a fitted effect of over 15% in size
# Sequence of Estrogen receptor (Homo sapiens) (P03372 whole entry, looked up): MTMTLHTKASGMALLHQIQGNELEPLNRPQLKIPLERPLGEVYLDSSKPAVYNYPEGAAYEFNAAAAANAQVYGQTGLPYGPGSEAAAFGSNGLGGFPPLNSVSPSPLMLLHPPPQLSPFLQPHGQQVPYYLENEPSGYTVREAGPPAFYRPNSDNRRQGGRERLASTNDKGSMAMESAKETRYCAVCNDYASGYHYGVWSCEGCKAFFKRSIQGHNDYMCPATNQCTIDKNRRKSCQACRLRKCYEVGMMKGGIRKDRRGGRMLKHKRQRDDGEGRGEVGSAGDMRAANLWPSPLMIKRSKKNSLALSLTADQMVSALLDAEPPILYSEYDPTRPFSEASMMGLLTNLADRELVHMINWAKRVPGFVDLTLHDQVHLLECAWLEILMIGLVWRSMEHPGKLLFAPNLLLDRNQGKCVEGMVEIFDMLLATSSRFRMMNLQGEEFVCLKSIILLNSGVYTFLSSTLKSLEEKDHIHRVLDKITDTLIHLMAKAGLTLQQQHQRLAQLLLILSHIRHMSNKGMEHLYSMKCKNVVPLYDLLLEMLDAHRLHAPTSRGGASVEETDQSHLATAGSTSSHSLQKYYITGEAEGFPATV
# Method in brief: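 Readout was ERE-driven luciferase luminescence in VM7Luc4E2 cells, which express full-length ER-alpha endogenously. Compounds were tested at 15 concentrations for 22hr alongside 10.0nM ICI-182,780 (final concentration).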
# [7] = qHTS assay to identify small molecule agonists or antagonists of the thyroid stimulating hormone receptor (TSHR) signaling pathway - wild type cell line counter screen (AID 1259384)
# Method in brief: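 Counter screen in untransfected Hek293: compounds (15-point titration, triplicate) plus phosphodiesterase inhibitor Ro20-1724 added after 18 h plating; 30 min RT. Intracellular cAMP via competitive d2/cryptate immunoassay, 1 h incubation.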
# [8] = qHTS assay to identify small molecule agonists of the estrogen receptor alpha (ER-alpha) signaling pathway in the presence of an antagonist - cell viability counter screen (AID 1259386; active means well fitted curve in the direction sought with a large enough effect in the repeat runs; an effect the other way counts as inactive or inconclusive;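 further: cells exposed to compounds for 22 h at 37 °C before the viability read; nearly all actives have a fitted effect of over 30% in size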; further: potency means the concentration at half of the fitted maximal effect)
# Method in brief: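 In this counter screen, compound effects on VM7Luc4E2 viability were tested in the presence of the antagonist ICI-182,780 at 10.0nM final. Compounds were dosed at 15 concentrations, exposure lasted 22hr, and the CellTiter-Fluor signal was read.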
# [9] = molecular target: Progesterone receptor (Homo sapiens) (UniProt P06401); assay: qHTS assay to identify small molecule antagonists of the progesterone receptor (PR) signaling pathway (AID 1346795; active means well fitted inhibition curve with a large enough effect in the signal ratio in the repeat runs, not every such curve was filed as active; the % refers to the signal ratio; further: potency means the concentration at half of the fitted maximal effect)
# Sequence of Progesterone receptor (Homo sapiens) (P06401 whole entry, looked up): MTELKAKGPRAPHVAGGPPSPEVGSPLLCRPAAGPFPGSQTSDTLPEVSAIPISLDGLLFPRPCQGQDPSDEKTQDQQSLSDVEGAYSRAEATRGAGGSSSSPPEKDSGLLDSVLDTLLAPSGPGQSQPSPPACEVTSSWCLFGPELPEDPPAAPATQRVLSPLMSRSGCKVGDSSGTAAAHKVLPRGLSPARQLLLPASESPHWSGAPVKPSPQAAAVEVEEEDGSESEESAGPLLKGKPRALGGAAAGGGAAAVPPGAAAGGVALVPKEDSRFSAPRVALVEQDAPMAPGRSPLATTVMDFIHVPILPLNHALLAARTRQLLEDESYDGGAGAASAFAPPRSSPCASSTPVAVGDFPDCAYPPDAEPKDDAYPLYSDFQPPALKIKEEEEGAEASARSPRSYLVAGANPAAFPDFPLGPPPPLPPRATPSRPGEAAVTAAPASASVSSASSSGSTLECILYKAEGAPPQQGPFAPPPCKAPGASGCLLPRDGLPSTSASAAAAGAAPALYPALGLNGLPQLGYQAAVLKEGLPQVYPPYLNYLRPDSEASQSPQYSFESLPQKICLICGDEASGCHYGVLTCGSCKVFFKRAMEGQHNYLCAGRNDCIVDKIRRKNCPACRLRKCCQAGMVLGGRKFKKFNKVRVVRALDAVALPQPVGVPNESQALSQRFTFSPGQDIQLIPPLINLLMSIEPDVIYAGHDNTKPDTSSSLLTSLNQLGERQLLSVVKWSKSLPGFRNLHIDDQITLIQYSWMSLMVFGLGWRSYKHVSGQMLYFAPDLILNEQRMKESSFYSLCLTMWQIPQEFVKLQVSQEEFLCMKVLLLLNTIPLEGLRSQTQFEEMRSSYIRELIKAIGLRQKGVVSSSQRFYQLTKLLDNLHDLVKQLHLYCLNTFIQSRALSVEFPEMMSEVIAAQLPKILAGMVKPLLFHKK
# Method in brief: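 PR-UAS-bla HEK293T cells with beta-lactamase reporter under UAS control, in 2% charcoal-stripped FBS, treated with compounds plus 1 nM promegestone (R5020, final) for 16 hr at 37C. Read-out: FRET beta-lactamase substrate fluorescence after 2 hr at room temperature.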
# [10] = qHTS assay to identify small molecule antagonists of the TGF-beta/Smad signaling pathway - cell viability counter screen (AID 1346824; active means well fitted curve in the direction sought with a large enough effect in the repeat runs; an effect the other way counts as inactive or inconclusive; further: nearly all actives have a fitted effect of over 50% in size; further: potency means the concentration at half of the fitted maximal effect)
# Method in brief: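 Cytotoxicity counter-screen run in the same wells as the beta-lactamase Smad reporter read: CellTiter-Glo luminescence after 30 min at room temperature. HEK 293T SBE-bla cells had 5 hr compound exposure at 37 C with TGF-beta1 (0.25 ng/mL stock).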
# [11] = qHTS assay to identify small molecule agonists of the TGF-beta/Smad signaling pathway (AID 1346859; active means well fitted activation curve with a large enough effect in the signal ratio in the repeat runs, not every such curve was filed as active; the % refers to the signal ratio; further: series mostly up to about 77 µM)
# Method in brief: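 SBE-bla HEK293T cells plated overnight, then compound exposure for 5 h at 37 C. Beta-lactamase reporter read with LiveBLAzer B/G FRET substrate after 2 h at room temperature, fluorescence at 405 nm excitation, 460/530 nm emission.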
# [12] = qHTS assay to identify small molecule agonists of the androgen receptor (AR) signaling pathway in the presence of an antagonist - cell viability counter screen (AID 1259379; active means well fitted curve in the direction sought with a large enough effect in the repeat runs; an effect the other way counts as inactive or inconclusive; further: nearly all actives have a fitted effect of over 25% in size; further: potency means the concentration at half of the fitted maximal effect)
# Method in brief: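 Nilutamide-containing (3.0uM final) MDA-kb2 cultures, 3,000 cells/well, were treated with compounds across 15 concentrations. After 16 hr at 37C with no CO2, cell viability was determined by CellTiter-Fluor fluorescence in the luciferase assay wells.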
# [13] = molecular target: Thyrotropin receptor (Homo sapiens) (UniProt P16473); assay: qHTS assay to identify small molecule antagonists of the thyroid stimulating hormone receptor (TSHR) signaling pathway (AID 1259385); further: nearly all actives have a fitted effect of over 20% in size; further: potency means the concentration at half of the fitted maximal effect
# Sequence of Thyrotropin receptor (Homo sapiens) (P16473 whole entry, looked up): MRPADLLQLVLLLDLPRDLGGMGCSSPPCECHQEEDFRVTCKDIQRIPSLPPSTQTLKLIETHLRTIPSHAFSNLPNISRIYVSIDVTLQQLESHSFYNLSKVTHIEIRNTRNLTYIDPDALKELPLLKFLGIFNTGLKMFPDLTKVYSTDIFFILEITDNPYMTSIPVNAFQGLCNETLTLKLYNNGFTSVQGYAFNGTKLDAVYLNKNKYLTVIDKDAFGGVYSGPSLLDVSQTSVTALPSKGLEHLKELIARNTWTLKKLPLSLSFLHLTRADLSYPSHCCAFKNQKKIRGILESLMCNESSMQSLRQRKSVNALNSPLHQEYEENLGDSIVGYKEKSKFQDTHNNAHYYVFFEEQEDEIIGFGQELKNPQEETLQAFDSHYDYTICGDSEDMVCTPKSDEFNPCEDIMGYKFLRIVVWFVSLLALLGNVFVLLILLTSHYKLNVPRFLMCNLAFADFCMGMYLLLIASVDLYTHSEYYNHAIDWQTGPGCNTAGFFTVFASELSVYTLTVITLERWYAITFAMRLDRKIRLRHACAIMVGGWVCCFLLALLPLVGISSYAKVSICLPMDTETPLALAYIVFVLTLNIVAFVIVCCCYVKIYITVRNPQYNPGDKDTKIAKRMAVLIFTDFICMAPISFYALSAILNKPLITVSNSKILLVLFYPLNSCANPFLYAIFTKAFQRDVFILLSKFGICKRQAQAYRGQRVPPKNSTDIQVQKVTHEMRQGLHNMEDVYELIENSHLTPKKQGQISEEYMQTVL
# Method in brief: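 Antagonist mode: compound-treated TSHR-expressing HEK293 cells were stimulated with 1.5 ng/mL TSH (final) in presence of Ro20-1724 for 30 min at RT. HTRF cAMP detection after 1 h; each compound tested at 15 concentrations, triplicate.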
# [14] = molecular target: Progesterone receptor (Homo sapiens) (UniProt P06401); assay: qHTS assay to identify small molecule agonists of the progesterone receptor (PR) signaling pathway (AID 1346784); further: nearly all actives have a fitted effect of over 30% in size; further: potency means the concentration at half of the fitted maximal effect
# Method in brief: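 PR-UAS-bla HEK 293T cells (beta-lactamase reporter under UAS) in 2% charcoal-stripped FBS, dosed with 23 nL compound after 6 hr, incubated 16hr at 37C. LiveBLAzer B/G FRET substrate added, fluorescence read after 2 hours.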
# [15] = qHTS assay to identify small molecule antagonists of the progesterone receptor (PR) signaling pathway - cell viability counter screen (AID 1346798; active means well fitted curve in the direction sought with a large enough effect in the repeat runs; an effect the other way counts as inactive or inconclusive; further: nearly all actives have a fitted effect of over 50% in size; further: potency means the concentration at half of the fitted maximal effect)
# Method in brief: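 PR-UAS-bla HEK293T cells, 3,000/well in 2% charcoal-stripped FBS medium, dosed with compounds plus R5020 agonist and incubated 16 h at 37C. Viability then measured in the same wells by CellTiter-Glo luminescence after 30 min at RT.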
# [16] = qHTS assay to identify small molecule agonists of the progesterone receptor (PR) signaling pathway - cell viability counter screen (AID 1346799); further: nearly all actives have a fitted effect of over 45% in size; further: potency means the concentration at half of the fitted maximal effect
# Method in brief: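 Counter screen in the PR-UAS-bla HEK293T wells (2% charcoal-stripped FBS, 16 h compound exposure at 37 C) after the bla read. CellTiter-Glo added, 30 min at room temperature, luminescence read as cell viability.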
# [17] = qHTS assay to identify small molecule agonists of the TGF-beta/Smad signaling pathway - cell viability counter screen (AID 1346829; active means well fitted curve in the direction sought with a large enough effect in the repeat runs; an effect the other way counts as inactive or inconclusive; further: top concentration of the series differs between compounds; nearly all actives have a fitted effect of over 45% in size)
# Method in brief: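 Luminescence from CellTiter-Glo, read after a 30 min room-temperature incubation, gives cell viability of SBE-bla HEK 293T cells treated 5 hr with compounds at 37 C.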
# [18] = molecular target: Thyrotropin-releasing hormone receptor (Homo sapiens) (UniProt P34981); assay: qHTS assay to identify small molecule antagonists of the thyrotropin-releasing hormone receptor (TRHR) signaling pathway (AID 1346877; active means well fitted inhibition curve with a large enough effect in the repeat runs, not every such curve was filed as active; further: series mostly up to about 51 µM)
# Sequence of Thyrotropin-releasing hormone receptor (Homo sapiens) (P34981 whole entry, looked up): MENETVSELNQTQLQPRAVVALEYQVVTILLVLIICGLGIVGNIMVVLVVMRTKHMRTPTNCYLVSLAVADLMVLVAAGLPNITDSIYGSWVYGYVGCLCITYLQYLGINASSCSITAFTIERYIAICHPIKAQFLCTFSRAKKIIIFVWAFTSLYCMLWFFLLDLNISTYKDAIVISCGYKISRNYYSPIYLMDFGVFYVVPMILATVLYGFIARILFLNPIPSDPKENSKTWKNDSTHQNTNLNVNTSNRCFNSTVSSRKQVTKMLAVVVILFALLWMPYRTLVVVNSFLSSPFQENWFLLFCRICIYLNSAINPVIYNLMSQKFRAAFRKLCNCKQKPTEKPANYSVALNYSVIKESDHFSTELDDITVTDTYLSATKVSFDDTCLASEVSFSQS
# Method in brief: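 Kinetic fluorescence (3 min, 1 s resolution) following stimulation with TRH at 1 nM final; HEK293 cells bearing human TRHR; 5 min compound preincubation at RT; concentration-response over 15 points, triplicates.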
# [19] = qHTS assay to identify small molecule antagonists of the estrogen receptor beta (ER-beta) signaling pathway - cell viability counter screen (AID 1259382; active means well fitted curve in the direction sought with a large enough effect in the repeat runs; an effect the other way counts as inactive or inconclusive; further: nearly all actives have a fitted effect of over 55% in size; further: potency means the concentration at half of the fitted maximal effect)
# Method in brief: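 Viability is scored by CellTiter-Glo luminescence (30 min, room temperature) in ER-beta-UAS-bla HEK293T wells already read for reporter fluorescence. Compound exposure lasts 16 hr at 37C alongside 1nM 17-beta-estradiol in charcoal-stripped serum medium.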
SMILES,Potency [1],Potency [2],Potency [3],Potency [4],Potency [5],Potency [6],outcome [7],Potency [8],Potency [9],Potency [10],Potency [11],Potency [12],Potency [13],Potency [14],Potency [15],Potency [16],Potency [17],outcome [18],Potency [19]
COc1ccccc1NC(=O)c1cc2ccccc2cc1O,inactive,27.3 µM (active),17.2 µM (active),54.5 µM (active),inactive,inactive,inactive,inactive,24.3 µM (active),49 µM (active),inactive,,,,,,,,
O=C(CCCN1CC=C(n2c(=O)[nH]c3ccccc32)CC1)c1ccc(F)cc1,inactive,inactive,inactive,13.3 µM (active),,inactive,inactive,inactive,inactive,inactive,,inactive,inactive,inactive,inactive,inactive,inactive,inactive,
CC1(C)O[C@@H]2C[C@H]3[C@@H]4C[C@H](F)C5=CC(=O)C=C[C@]5(C)[C@H]4[C@@H](O)C[C@]3(C)[C@]2(C(=O)CO)O1,inactive,inactive,inactive,inactive,,inactive,inactive,inactive,inactive,inactive,,inactive,inactive,0.0119 µM (active),inactive,inactive,inactive,,inactive
CCCCCCCCCI,inactive,inactive,inactive,inactive,,inactive,inactive,inactive,inactive,inactive,inactive,,inactive,,inactive,inactive,inactive,inactive,inactive
NC1[C@H]2CN(c3nc4c(cc3F)c(=O)c(C(=O)O)cn4-c3ccc(F)cc3F)C[C@@H]12 (stereo partly specified),inactive,29.8 µM (active),,inactive,inactive,inactive,inactive,,,,inactive,inactive,inactive,,,inactive,inactive,inactive,inactive
C=C1CCC2CC1C2(C)C (stereo unspecified),inactive,inactive,inactive,inactive,,inactive,inactive,inactive,inactive,inactive,inactive,inactive,inactive,inactive,inactive,inactive,inactive,,inactive
CC(C)(C)CC(=O)OCC(=O)[C@@]1(O)CC[C@H]2[C@@H]3CCC4=CC(=O)C=C[C@]4(C)[C@H]3[C@@H](O)C[C@@]21C,inactive,6.68 µM (active),26.6 µM (active),8.41 µM (active),,inactive,inactive,inactive,21.1 µM (active),inactive,inactive,inactive,,inactive,,,inactive,inactive,
O=C(O)c1ccc(OCCCOc2ccc(C(=O)O)cc2)cc1,inactive,inactive,inactive,inactive,,,inactive,,inactive,inactive,inactive,inactive,inactive,inactive,inactive,inactive,inactive,inactive,inactive
Oc1cccc(O)c1O,inactive,15.2 µM (active),inactive,inactive,,inactive,inactive,,inactive,inactive,inactive,inactive,inactive,,inactive,inactive,inactive,inactive,inactive
CCC1NC(=O)c2cc(S(N)(=O)=O)c(Cl)cc2N1 (stereo unspecified),inactive,inactive,inactive,,,,inactive,inactive,inactive,inactive,inactive,inactive,inactive,inactive,inactive,inactive,inactive,inactive,inactive
CC(=O)c1ccc([N+](=O)[O-])cc1,inactive,inactive,inactive,inactive,,,inactive,inactive,,inactive,inactive,inactive,inactive,,inactive,inactive,inactive,,inactive
CN1CCCC(CC2c3ccccc3Sc3ccccc32)C1 (stereo unspecified),inactive,6.68 µM (active),13.3 µM (active),18.8 µM (active),,inactive,inactive,inactive,,,inactive,,29.8 µM (active),inactive,18.8 µM (active),18.8 µM (active),inactive,inactive,11.9 µM (active)
NCCNCCO,inactive,inactive,inactive,inactive,,inactive,inactive,,inactive,inactive,inactive,inactive,inactive,inactive,inactive,inactive,inactive,inactive,inactive
C=C1C[C@@]23CC[C@H]4[C@@](C)(CCC[C@@]4(C)C(=O)O[C@@H]4O[C@H](CO)[C@@H](O)[C@H](O)[C@H]4O)[C@@H]2CC[C@]1(O[C@@H]1O[C@H](CO)[C@@H](O)[C@H](O[C@@H]2O[C@H](CO)[C@@H](O)[C@H](O)[C@H]2O)[C@H]1O[C@@H]1O[C@H](CO)[C@@H](O)[C@H](O)[C@H]1O)C3,inactive,inactive,inactive,inactive,inactive,inactive,inactive,,inactive,,inactive,inactive,inactive,inactive,inactive,inactive,inactive,inactive,inactive
Cc1cscn1,inactive,inactive,inactive,inactive,inactive,inactive,inactive,,inactive,inactive,inactive,inactive,inactive,inactive,inactive,inactive,inactive,,inactive
Brc1cc(Br)c(Oc2cc(Br)c(Br)cc2Br)cc1Br,inactive,inactive,inactive,29.9 µM (active),,inactive,inactive,inactive,inactive,inactive,inactive,inactive,inactive,inactive,,,inactive,,
CN1C(=O)c2ccccc2C1=O,inactive,43.3 µM (active),inactive,inactive,,,inactive,inactive,,inactive,inactive,inactive,inactive,,,,inactive,inactive,inactive
CCCCC(CC)CN (stereo unspecified),inactive,inactive,inactive,inactive,inactive,inactive,inactive,,inactive,,inactive,,inactive,inactive,inactive,inactive,inactive,inactive,inactive
C[C@H]1c2cccc(O)c2C(O)=C2C(=O)[C@]3(O)C(O)=C(C(N)=O)C(=O)[C@@H](N(C)C)[C@@H]3[C@@H](O)[C@@H]21,inactive,inactive,,inactive,inactive,inactive,,inactive,,,,inactive,,,inactive,inactive,inactive,inactive,inactive
CC(C)=CCC/C(C)=C/CC/C(C)=C/C(=O)OCC(=O)[C@@]1(O)CC[C@H]2[C@@H]3CCC4=CC(=O)C=C[C@]4(C)[C@H]3[C@@H](O)C[C@@]21C,inactive,8.41 µM (active),13.3 µM (active),,0.335 µM (active),inactive,inactive,,,,inactive,26.6 µM (active),,inactive,,,inactive,inactive,inactive
Cc1cc(O)c(C)c(C)c1O,inactive,inactive,,inactive,inactive,inactive,,,inactive,inactive,inactive,inactive,,inactive,inactive,inactive,inactive,inactive,inactive
CCn1cc(C(=O)O)c(=O)c2cc(F)c(N3CCNCC3)cc21,inactive,inactive,inactive,inactive,,inactive,inactive,inactive,inactive,inactive,inactive,inactive,inactive,,inactive,inactive,inactive,,inactive
c1ccc2sc(SN(C3CCCCC3)C3CCCCC3)nc2c1,inactive,inactive,inactive,inactive,,inactive,inactive,inactive,,inactive,inactive,inactive,inactive,inactive,inactive,inactive,inactive,,inactive
C[C@@H]1CC(=O)NN=C1c1ccc(NN=C(C#N)C#N)cc1,inactive,13.3 µM (active),,inactive,inactive,inactive,inactive,26.6 µM (active),,inactive,inactive,23.7 µM (active) and 13.3 µM (active),inactive,inactive,inactive,inactive,inactive,inactive,inactive
CCC1CO1 (stereo unspecified),inactive,inactive,inactive,inactive,,,inactive,inactive,inactive,inactive,inactive,inactive,inactive,inactive,inactive,inactive,inactive,,inactive
C=Cc1ccc(S(=O)(=O)O)cc1,inactive,61.1 µM (active),inactive,inactive,,inactive,inactive,inactive,inactive,inactive,inactive,inactive,17.2 µM (active),inactive,inactive,inactive,inactive,inactive,inactive
